Each structure is given as a SMILES string. The list shows a part of the results. Where a call stands in place of a potency, no number is given. Results filed as inconclusive are left out. Active and inactive are the calls of the source. Calls follow the shape of the dose curve; as a rule, active = well fitted inhibition curve with a large enough effect; inconclusive = small, poorly fitted or top-dose-only effect, or effect the other way; inactive = no such curve, though single readings can be large or run the other way.

Sequence of Muscleblind-like protein 1 (Homo sapiens) (Q9NR56 whole entry, looked up): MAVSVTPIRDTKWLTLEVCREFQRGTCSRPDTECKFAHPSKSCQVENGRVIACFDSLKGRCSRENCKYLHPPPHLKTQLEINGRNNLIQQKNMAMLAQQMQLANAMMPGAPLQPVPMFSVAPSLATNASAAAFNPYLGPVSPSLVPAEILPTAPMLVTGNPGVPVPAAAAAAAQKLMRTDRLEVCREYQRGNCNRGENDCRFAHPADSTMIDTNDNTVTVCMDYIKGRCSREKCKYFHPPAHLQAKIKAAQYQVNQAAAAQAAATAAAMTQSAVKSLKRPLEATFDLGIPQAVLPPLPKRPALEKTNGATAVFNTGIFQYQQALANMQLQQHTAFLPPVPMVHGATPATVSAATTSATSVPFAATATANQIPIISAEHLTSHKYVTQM

This test has as its target Muscleblind-like protein 1 (Homo sapiens) (UniProt Q9NR56). The test can be described thus: qHTS Assay for Inhibitors of MBNL1-poly(CUG) RNA binding: Initial hit validation in AlphaScreen assay for MBNL1-(CUG)12 binding. The note with it: AlphaScreen MBNL1-His / biotin-(CUG)12 binding; series mostly up to 57.7 µM. The source says:
NIH Chemical Genomics Center [NCGC] NIH Molecular Libraries Probe Production Centers Network [MLPCN] MLPCN Grant: R03 MH087421-01 Assay Submitter (PI): Charles Thornton NCGC Assay Overview: Expanded CTG repeats in the 3' untranslated region of the DM protein kinase (DMPK) gene causes type I myotonic dystrophy (DM1). DM1 is a multi-systemic disease with a prevalence of 1/7000. Clinical features include myotonia, progressive muscle weakness and wasting, cardiac arrhythmia, insulin resistance, hypersomnolence, cataracts, and other symptoms. The pathogenic effect of expanded CTG repeats stems from deleterious effects of the mutant transcript. CUGexp mRNA accumulates in nuclear foci and sequesters proteins of the muscleblind family, of which MBNL1 is the most common family member in skeletal muscles. The binding interaction between MBNL1 and CUGexp tracts leads to deregulation of alternative splicing and is therefore a key molecular step in the pathogenesis of DM1. […]
NCGC Assay Protocol Summary: This is a proximity-based binding assay with MBNL1-His and Biotin-(CUG)12 RNA. […] The AC50 values were determined from concentration-response data modeled with the standard Hill equation Assay buffer: 20mM HEPES, 110mM KCl, 10mM NaCl, 2mM MgCl2, 2mM CaCl2, 5mM DTT, 0.1% BSA, 0.05% Tween 20 1536-well assay protocol for the MBNL1-(CUG)12 binding assay: (1) Add 2 ul/well 20nM MBNL1-His, 20nM Biotin-(CUG)12 (2) Add 23 nL compounds in DMSO solution. […] (3) Add 1 ul of Nickel-coated AlphaScreen acceptor beads (6.25 ng/ul final concentration) (4) Incubate 30 min at room temperature (5) Add 1 ul of Streptavidin-conjugated AlphaScreen donor beads (6.25 ng/ul final concentration) (6) Incubate 60 min at room temperature (7) Detect the assay plate in a EnVision plate reader (PerkinElmer) with AlphaScreen protocol Keywords: mytonic dystrophy type I, DM1, muscleblind like 1, MBNL1, CUG expansion, protein-RNA binding inhibitor, high throughput screening, MLSMR, MLSCN, NIH Roadmap, qHTS and NCGC
(In general: Quantitative high-throughput screening tests each substance at several concentrations.)
In the case of `COc1ccc(Cc2n[nH]c(=S)n2NC(=O)Nc2ccc(C)cc2)cc1`, the Potency entry is “inactive”.

As to `CCOC(=O)c1c(C)[nH]c2c1-c1ccccc1C(=O)C2=O`, the Potency is 4.11 µM (active).

In the case of `COc1cccc(NC(=O)Cn2cnc3sc(C)c(S(=O)(=O)N4CCN(C)CC4)c3c2=O)c1`, the Potency entry was “inactive”.

(Values after PubChem BioAssay AID493205 (National Center for Advancing Translational Sciences (NCATS), 2011).)
